# In the library only some 2.4% were active in any assay of this set; here they are far more common.
# LT uptake inh – blocks cellular internalization of anthrax lethal toxin. Cells, anthrax lethal toxin internalization, FRET ratio (460/530). Potency, µM (highest dose often 40 µM), for inactives: at the highest dose activity change, negative = inhibition, actives largely listed as inhibitors. 70,000 compounds, 0.67% hits. AID 912; further: on the % scale 0 is the no-effect control and ±100 the full control effect; nearly all actives have a fitted effect of over 50% in size
# SmPrx2 inh – inhibitors of Schistosoma mansoni peroxiredoxin 2; S. mansoni Prx2 activity coupled to TGR/GSH (TGR is thioredoxin glutathione reductase), NADPH fluorescence loss, qHTS; Potency, µM; 65,000 compounds, 0.07% hits; AID 448
#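 Purified S. mansoni TGR and Prx2 in pH 7.4 phosphate buffer with EDTA and Tween-20 were preincubated with compounds for 15 min. Further NADPH/GSH was added, then a 2.5 mM H2O2 aliquot initiated turnover, followed kinetically by NADPH fluorescence.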
# AmpC inh det – blocks E. coli AmpC beta-lactamase in presence of detergent; P00811; purified AmpC, nitrocefin hydrolysis with detergent; Potency, µM (top dose mostly 28.7 µM), without a hit: at the highest dose activity change, negative = inhibition; 71,000 compounds, 0.09% hits; AID 584; active means well fitted curve in the direction sought with a large enough effect; inconclusive means small, poorly fitted or top-dose-only effect; further: on the % scale 0 is the no-effect control and ±100 the full control effect
# Target sequence (P00811 whole entry, looked up): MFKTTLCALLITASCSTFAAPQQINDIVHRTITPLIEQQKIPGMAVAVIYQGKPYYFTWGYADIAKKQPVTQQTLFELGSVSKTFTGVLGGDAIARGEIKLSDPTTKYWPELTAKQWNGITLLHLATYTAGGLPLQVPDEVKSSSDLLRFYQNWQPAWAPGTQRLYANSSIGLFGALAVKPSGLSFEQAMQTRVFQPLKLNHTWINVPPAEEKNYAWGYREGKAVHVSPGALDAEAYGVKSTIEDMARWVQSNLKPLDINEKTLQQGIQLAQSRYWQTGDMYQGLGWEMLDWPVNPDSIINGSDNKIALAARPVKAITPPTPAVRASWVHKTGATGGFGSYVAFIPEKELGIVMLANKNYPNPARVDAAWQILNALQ
#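 E. coli AmpC (5.3 nM) in 20 mM phosphate pH 7.0 with 0.01% Triton X-100, preincubated 15 min RT with compound; nitrocefin (2 uL of 800 uM stock) hydrolysis followed by 480 nm absorbance every 20 s over 4 min.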
# AmpC inh no det – blocks E. coli AmpC beta-lactamase in absence of detergent; P00811; AmpC nitrocefin hydrolysis, absorbance 480 nm, no detergent; Potency, µM (top dose mostly 28.7 µM), without a hit: at the top dose activity change, negative = inhibition; 71,000 compounds, 1.8% hits; AID 585; further: % of control where 0% means no effect
#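 AmpC, 20 mM phosphate pH 7.0; 15 min cpd preinc, RT; start with nitrocefin (800 uM stock); A480 kinetic read, 20 s intervals, 4 min. No-enzyme wells = negative control.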
# Numbers without * were called inactive; ? = inconclusive; nt = no result given; ! = not active in a repeat; [ ] = another dose, or the depositor's remark. Unless noted, the call rests on the fitted dose curve. Potency means the concentration at half of the fitted maximal effect.
SMILES,LT uptake inh,SmPrx2 inh,AmpC inh det,AmpC inh no det
CCOC(=O)CC(SP(=S)(OC)OC)C(=O)OCC (configuration not stated),?,nt,6.3µM*,?
Cc1[nH]c(C)c(CN(C)C)c1CN(C)C,-2%[8 µM],>57,-2%[5.75 µM],3%[5.75 µM]
NC(=O)SCC(=O)Nc1ccc(Cl)c(Cl)c1,-11%,nt,8%,5µM*
Cc1ccc(C[C@H](Cc2nc3ccccc3[nH]2)c2nc3ccccc3[nH]2)cc1,?,>57,1%,-10%
O=c1cc(-c2cccc(O)c2)oc2c(O)c(O)ccc12,?,>57,-8%,?
O=C(NCc1ccc(Cl)cc1)c1cc(-c2cccs2)on1,3%,>57,19%,7.9µM*
CC(C)(C)OC(=O)N[C@@H](Cc1ccccc1)c1nnc(S(=O)(=O)Cc2ccccc2)o1,7.9µM*,nt,13µM*,3.2µM*
Cc1cccc2ccccc12,-7%,nt,8%,-1%
O=C(CCCN1CCC2(CC1)C(=O)N(CCc1ccc(N=C=S)cc1)CN2c1ccccc1)c1ccc(F)cc1,?,>57,-5%,31%
COc1ccc(NC(=O)CN(C)S(=O)(=O)c2cccc3cccnc23)cc1,7%,>57,13%,-4%
O=S(=O)(O)c1ccc(NN(c2c(O)ccc3ccccc23)S(=O)(=O)O)cc1,-8%[8 µM],>57,-3%[5.75 µM],-9%[5.75 µM]
CCOc1ccc(-c2nnc(SCC(=O)N3CCN(c4ccccc4)CC3)o2)cc1,1%,>57,6%,-3%
c1ccc(C(CN2CCOCC2)c2ccccc2)cc1,3%,>57,-3%,19%
COc1cccc(-c2ccc3ncnc(N(C)C)c3c2)c1,?,>57,10µM*,6.3µM*
Cc1cc(C)n2nc(SCC(=O)Nc3c(C)nn(-c4ccccc4)c3C)nc2n1,-7%,>57,-4%,22%
C/C(=C\C(=O)c1ccncc1)Nc1ccccc1O,2.5µM*,nt,5%,0%
COc1cccc(NC(=O)c2nnn(CCc3ccccc3)c2N)c1,?,>57,9%,4µM*[single pt active]
COc1ccc(CN2C(=O)c3ccccc3C2C(=O)NCc2cccnc2)c(OC)c1 (configuration not stated),3%,>57,-5%,21%
CC1(C(=O)NCc2cccnc2)CCC(=O)N1CCc1ccccc1 (configuration not stated),-8%,>57,16%,4µM*[single pt active]
CN(c1ccccc1)S(=O)(=O)c1ccc(C(=O)Nc2nnc(-c3ccc(F)cc3)o2)cc1,0%,>57,-8%,10µM*
c1ccc(-c2nc(N3CCCCCC3)c3ccccc3n2)nc1,?,nt,2%,48%
C=C[C@@H]1CN2CC[C@H]1C[C@H]2[C@@H](O)c1ccnc2ccccc12,?,>57,1%,-2%
C=CC(=O)OCC(CO)(COC(=O)C=C)COC(=O)C=C,?,nt,0%,61%
OC(CNCc1ccco1)Cn1c2ccccc2c2ccccc21 (configuration not stated),-6%,>57,-6%,40%
COc1ccc(COC(=O)N/N=C2/C[C@@H](O)[C@@H](O)[C@@H]3[C@@H]4C(=O)N(C[C@@H]5CCCO5)C(=O)[C@H]4CC[C@@H]23)cc1,13%[8 µM],nt,nt,nt
SMILES,LT uptake inh,SmPrx2 inh,AmpC inh det,AmpC inh no det
N[C@@H]1CCc2cc(O)c(O)cc2C1,?,>57,-1%,-10%
Cn1c(=O)c(-c2cccs2)nc2cncnc21,?,>11,0%,6%
COc1ccc(CNC(=O)Cn2nc(C(F)(F)F)c3c2CCC3)cc1,-5%,>57,-2%,7%
COc1cccc(NC(=O)Cn2nnc(C(=O)Nc3ccccc3)c2N)c1,7%,>57,0%,-13%
Cc1ccccc1CNc1nc(N)n(-c2ccccc2)n1,-6%,>57,6%,4µM*[single pt active]
NC(=NCc1ccc(Cl)c(Cl)c1)NC(=O)c1nc(Cl)c(N)nc1N,?,>11,0%,13µM*[single pt active]
Cc1nc2cnc(N(C)C)nc2n(Cc2ccc(F)cc2)c1=O,6%,>57,0%,27%
CSc1ccc(C2C(C#N)=C(N)Oc3c2ccc(=O)c2c(C)oc(C)c32)cc1 (configuration not stated),-29%,>57,-4%,10µM*
CCOc1ccc(-n2c(Cc3cc(=O)[nH]c(=O)[nH]3)nnc2SCC(=O)NC2CCCC2)cc1,-12%,>57,14%,?
CS(=O)(=O)c1nc(-c2ccco2)cc(C(F)(F)F)n1,10µM*,>57,13%,-6%
N#CC(C#N)=NNc1ccc(OC(F)(F)F)cc1,0.5µM*,nt,nt,nt
Clc1ccc(C(c2ccc(Cl)cc2)C(Cl)(Cl)Cl)cc1,6.3µM*,nt,14%,?
C#CCCCO/N=C1/C[C@@H](O)[C@@H](O)[C@@H]2[C@@H]3C(=O)N(c4cccc(Oc5ccccc5)c4)C(=O)[C@H]3CC[C@@H]12,-4%[8 µM],nt,nt,nt
N#Cc1ccccc1Cn1c(=O)n(Cc2ccc(C(=O)NCc3ccco3)cc2)c(=O)c2sccc21,12%,nt,9%,4µM*[single pt active]
COc1ccc(C(=O)Oc2ccc3c(c2)OCO3)cc1OC,7.9µM*,nt,9%,33%
N#C/C(=C\c1ccc(O)c(O)c1)C(N)=S,25µM*!,?,-1%,-20%
O=C=Nc1ccc(Cc2ccc(N=C=O)cc2)cc1,-9%,nt,9%,16µM*
O=C(Nc1ccc2oc(-c3ccccc3F)nc2c1)c1ccc2c(c1)OCCO2,10µM*,>57,-3%,34%
COc1cccc(C2CC(=O)N3CN(c4cccc(Cl)c4C)CSC3=C2C#N)c1OC (configuration not stated),?,nt,13%,4µM*[single pt active]
CCOC(=O)c1cnc2c(C(F)(F)F)cccc2c1N1CCOCC1,-9%,>57,-7%,33%
CCCCOC(OCCCC)[C@H](O)CSc1ccc2ccccc2c1,0%[8 µM],nt,nt,nt
CSCC[C@@H](C(=O)Nc1ccc2c(c1)OCCO2)N1Cc2ccccc2C1=O,-7%,>57,8%,4µM*[single pt active]
Cc1c(Cc2ccccc2)c(=O)oc2cc(OCc3nn[nH]n3)ccc12,?,>57,-3%,10µM*[single pt active]
CCC(=O)N1CCc2cc(S(=O)(=O)NC(Cc3ccccc3)C(=O)NC3CCCC3)ccc21 (configuration not stated),5%,>57,-3%,18%
O=C(NCc1ccccc1Cl)C1CCN(C(=O)c2sccc2-n2cccc2)CC1,13µM*,>57,4%,25%
CCN1CCN(C(=O)CSCc2nc(-c3ccc(OC)c(OC)c3)oc2C)CC1,?,>57,11%,4µM*[single pt active]
C#CCCCO/N=C1/[C@H]2O[C@@H]2[C@@H](O)[C@H]2[C@H]1CCn1c(=O)n(Cc3cc4c(cc3Cl)OCO4)c(=O)n12,-8%[8 µM],nt,nt,nt

# High-throughput results (PubChem)
